Data taken from PMC4336329 (PLoS ONE, 2015).
In all, about 310,000 compounds went through this assay and about 14,000 (4.5%) showed an effect of 50% or more. Effects have a minus sign here. Shown is part of a subset that was picked to be rich in strong results.

biological target: human ether-à-go-go-related gene (hERG) potassium channel (human, UniProt Q12809); test: primary screen, population patch clamp on CHO cells stably expressing hERG; higher = less effect of the substance
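Further: peak tail current of the secondary pulse compared with the same well before compound.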

Chain of human ether-à-go-go-related gene (hERG) potassium channel (Q12809 whole entry, looked up): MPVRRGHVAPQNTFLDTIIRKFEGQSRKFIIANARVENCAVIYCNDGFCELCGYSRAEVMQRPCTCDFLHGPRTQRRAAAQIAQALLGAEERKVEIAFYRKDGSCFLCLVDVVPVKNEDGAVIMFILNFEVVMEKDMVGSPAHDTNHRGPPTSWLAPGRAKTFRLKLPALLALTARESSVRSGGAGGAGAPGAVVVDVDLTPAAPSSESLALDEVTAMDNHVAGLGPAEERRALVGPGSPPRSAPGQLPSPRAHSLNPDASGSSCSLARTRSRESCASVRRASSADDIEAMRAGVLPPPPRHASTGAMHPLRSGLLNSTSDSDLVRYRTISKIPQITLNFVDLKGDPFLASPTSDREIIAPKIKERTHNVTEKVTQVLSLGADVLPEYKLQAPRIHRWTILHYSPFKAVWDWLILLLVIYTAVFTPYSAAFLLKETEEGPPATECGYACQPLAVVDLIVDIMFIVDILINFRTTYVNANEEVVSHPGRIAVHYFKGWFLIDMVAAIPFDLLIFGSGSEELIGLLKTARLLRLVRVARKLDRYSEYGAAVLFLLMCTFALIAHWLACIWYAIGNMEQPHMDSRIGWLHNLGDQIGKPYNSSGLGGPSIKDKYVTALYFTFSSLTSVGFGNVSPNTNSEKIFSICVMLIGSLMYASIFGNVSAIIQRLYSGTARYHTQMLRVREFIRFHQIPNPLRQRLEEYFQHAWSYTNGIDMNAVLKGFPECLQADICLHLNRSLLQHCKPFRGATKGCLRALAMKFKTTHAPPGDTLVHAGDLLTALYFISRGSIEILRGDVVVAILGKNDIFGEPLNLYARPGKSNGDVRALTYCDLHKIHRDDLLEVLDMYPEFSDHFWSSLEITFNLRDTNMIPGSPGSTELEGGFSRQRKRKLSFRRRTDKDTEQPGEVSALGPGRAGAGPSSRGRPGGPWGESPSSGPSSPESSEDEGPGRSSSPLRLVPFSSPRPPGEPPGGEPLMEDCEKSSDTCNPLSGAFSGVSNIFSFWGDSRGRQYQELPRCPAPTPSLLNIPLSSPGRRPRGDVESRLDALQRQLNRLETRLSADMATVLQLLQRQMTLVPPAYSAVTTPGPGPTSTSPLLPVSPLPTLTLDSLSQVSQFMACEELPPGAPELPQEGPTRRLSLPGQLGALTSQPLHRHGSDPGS

Row | SMILES | hERG current change (%, negative = inhibition) at 10uM
1 | CN(C)S(=O)(=O)n1cc(/C=C(\NC(=O)c2ccccc2Cl)C(=O)N2CCOCC2)c2ccccc21 | -7.07%
2 | COc1ccc(-n2cc(CN(C)C3CCOCC3)c(-c3cccc(F)c3)n2)cc1 | -29.1%
3 | Cc1cccc(N(C(=O)c2nsc(Cl)c2Cl)C(C(=O)NC2CCCC2)c2ccc(O)cc2)c1 (stereo not shown) | -2.24%
4 | O=C(N/N=C/c1cccnc1)c1cccc(F)c1 | 2.67%
5 | S=C(NCCN1CCCCC1)Nc1ccc(Br)cc1 | -69.1%
6 | CCN1C(N(C)C)=NC[C@@H]1Cc1ccccc1 | -1.57%
7 | CC(C)Cn1c(N)c(C(=O)COC(=O)c2ccc3ccccc3n2)c(=O)n(C)c1=O | -59.9%
8 | Cc1ccc(-c2csc(NC(=O)CCNC(=O)c3ccccc3Cl)n2)cc1 | 1.5%
9 | Cc1ccc(N2CC(C(=O)NCc3nnnn3-c3ccc(C)c(C)c3)CC2=O)cc1 (stereo not shown) | -19.8%
10 | O=C(c1ccco1)N1CCN(CCOc2ccccc2)CC1 | 0.652%
11 | O=C(NCC1CCCO1)c1onc(CSc2cccc3ccccc23)c1C(=O)O (stereo not shown) | 14.4%
12 | Cc1ccc(S(=O)(=O)N2CCC(C(=O)OCc3c(C)noc3C)CC2)cc1C | -15.8%
13 | CCN1CCN(C(=O)c2nn(-c3ccccc3)c(=O)c3ccccc23)CC1 | -2.92%
14 | Cc1ccc(Nc2nc(N)nc(CN3CCCCCC3)n2)c(C)c1 | -45.8%
15 | CCOc1cccc(CN2CCC(n3nccc3NC(=O)c3ccc4c(c3)OCO4)CC2)c1 | -43.2%
16 | O=C(CN(C(=O)c1csnn1)c1cccc2c1CCCC2)NCc1ccc(F)cc1 | -57.7%
17 | CCOC(=O)c1ccc(NC(=O)CC2C(=O)N(c3ccc(F)cc3)C(=O)N2CCC(C)C)cc1 (stereo not shown) | -8.43%
18 | O=C(COC(=O)Cc1ccc(F)cc1)NC1CCCC1 | 4.84%
19 | CO[C@@H]1[C@@H](O[C@@H]2O[C@H](C)[C@@H](O[C@H]3C[C@@](C)(OC(=O)CC(C)C)[C@@H](O)[C@H](C)O3)[C@H](N(C)C)[C@H]2O)[C@@H](CC=O)C[C@@H](C)[C@@H](O)C=CC=CC[C@@H](C)OC(=O)C[C@H]1OC(C)=O | -6.51%
20 | COc1ccc(S(=O)(=O)Cc2ccc(C(=O)NCc3ccccc3OC)o2)cc1 | -41.6%
21 | Cc1cc(C)nc(N2CCC(C(=O)Nc3ccc4c(c3)OCO4)CC2)n1 | -5.31%

Row | SMILES | hERG current change (%, negative = inhibition) at 10uM
22 | CCC(NC(=O)c1ccccc1NC(=O)c1ccco1)C(=O)NC1CCCCC1 (stereo not shown) | -22.5%
23 | Cc1ccc2cccc(Oc3ccc([N+](=O)[O-])cc3[N+](=O)[O-])c2n1 | -7.96%
24 | Nc1ccc2nc3c(=O)n(C4CCCCC4)c(=O)[nH]c3nc2c1 | -0.914%
25 | CCOc1cc(/C=C/c2cccc[n+]2C)ccc1O.[I-] | 24.7%
26 | CCOC(=O)C1CCN(C(=O)Cn2c(=O)c3cccn3c3cccnc32)CC1 | 3.76%
27 | COc1cccc(C2c3c(oc4ccc(F)cc4c3=O)C(=O)N2CCN2CCOCC2)c1OC (stereo not shown) | 4.45%
28 | Cc1ccc(Cn2nnc3c(=O)[nH]c(C4CCN(C(=O)c5cccs5)CC4)nc32)cc1 | -33%
29 | CCn1cc(/C=C(\NC(=O)c2ccccc2OC)C(=O)NCCCn2ccnc2)c2ccccc21 | -19.2%
30 | CCCCCNC(=O)c1cccnc1SCC(=O)Nc1ccccc1OC | -65.6%
31 | CCCCn1nc(NC(=O)CC)c2cc3cc(OC)ccc3nc21 | -11.2%
32 | COc1ccccc1CN(C(=O)c1ccco1)C(C(=O)NC1CCCC1)c1ccncc1 (stereo not shown) | -8.04%
33 | COc1ccc(Br)cc1C(=O)Nc1cc(C)cc(C)c1 | 5.21%
34 | COc1cc2c(cc1OC)CN(CC(=O)NC(=O)NC1CCCCC1)CC2 | 3.28%
35 | COc1ccc(Cl)cc1NC(=O)CN(C)C(=O)CCCNC(=O)c1ccc(Cl)cc1 | -55.4%
36 | COc1cc(CN2CCC(n3nccc3NC(=O)CCCc3ccccc3)CC2)ccc1O | -31.1%
37 | Cn1c(=O)[nH]c(=O)c2c1nc(SCC(=O)O)n2CCCc1ccccc1 | 3.89%
38 | Cc1cccc(C)c1NC(=O)CSc1nnc(-c2ccoc2C)n1CCc1ccccc1 | -46.3%
39 | COc1ccc(CN(C(=O)c2ccco2)C2CC(C)N(C)CC2C)cc1 (stereo not shown) | -53.4%
40 | COc1cccc(CCNCc2c(F)cccc2F)c1.O=C(O)C(=O)O | -15.1%
41 | O=C1c2ccccc2S(=O)(=O)N1CCOc1ccc(F)cc1 | -27.6%
42 | Cc1csc(Sc2ccc([N+](=O)[O-])cc2C(=O)OCC(=O)NC2CCCC(C)C2C)n1 (stereo not shown) | -26.2%

Row | SMILES | hERG current change (%, negative = inhibition) at 10uM
43 | Cc1ccc2oc(C(=O)N(Cc3ccncc3)CC3CCCO3)c(C)c2c1 (stereo not shown) | -34.9%
44 | CC1C(=O)NN=C1C(=O)N/N=C/c1cccs1 (stereo not shown) | 17.3%
45 | Cn1ccnc1COc1ccc(C=O)cc1 | 10.4%
46 | CCC(C)CCN1C(N(C)C)=NC[C@@H]1Cc1ccccc1 (stereo partly shown) | -22.5%
47 | CS(=O)(=O)N1CCCC(C(=O)NCCN2CCC(Cc3ccccc3)CC2)C1 (stereo not shown) | -28%
48 | CCOc1ccccc1NC(=O)CSc1nnc2ccc(-c3ccncc3)nn12 | -54.3%
49 | C=CCn1cc(C(=O)NCCOC)c(=O)c2cc(S(=O)(=O)N3CCCCCC3)ccc21 | -65.8%
50 | COC(=O)c1c(C)c2c(C)cc3ccccn3c-2c1C(=O)OC | -4.02%
51 | Cc1ccc(C(=O)N2CCN(c3ccc(NC(=O)c4ccc(Br)o4)cc3)CC2)cc1 | -68.8%
52 | CCc1ccc(NC(=O)N(CCCN2CCOCC2)Cc2cccs2)cc1 | -52.8%
53 | COc1cccc(OCc2cc(C(=O)N3CCN(c4ccccc4OC)CC3)no2)c1 | 6.19%
54 | CC1CN(CC(O)COc2ccc(C(=O)c3ccccc3)cc2)CC(C)O1 (stereo not shown) | -63.3%
55 | CC1CCCCC1N(C)C1CCN(C(=O)CNC(=O)/C=C/c2cccc(Cl)c2)CC1 (stereo not shown) | -73.6%
56 | O=C(NCC(O)c1ccc([N+](=O)[O-])cc1)c1cccc(S(=O)(=O)N2CCCC2)c1 (stereo not shown) | -66.8%
57 | CC(=O)OCCN(Cc1ccccc1)Cc1ccc2c(c1)OCO2 | -10.8%
58 | COc1cccc(CN2CCN(Cc3cc(OC)c(OC)cc3OC)CC2)c1.O=C(O)C(=O)O | -29.1%
59 | CO/N=C/NC(=O)NOCc1ccc(Cl)cc1Cl | -11.5%
60 | O=C1c2ccc(-c3ccc4c(c3)C(=O)N(CCO)C4=O)cc2C(=O)N1CCO | 14.6%
61 | CC1Nc2ncnc(N3CCN(c4ccccn4)CC3)c2N(Cc2ccccc2)C1=O.O=C(O)C(F)(F)F (stereo not shown) | -19.8%
